Source: PubChem BioAssay
PLAP activator – activates human placental alkaline phosphatase; purified PLAP enzyme, luminescent substrate read-out; hits give high values; activation fold at 20 µM; actives 1.2% (n = 96,000); in the data active = activation fold above about 2
D1 mod – allosteric modulators of human D1 dopamine receptor. AID 641. HEK293 D1, CRE-luciferase, dopamine EC30 potentiation; actives deviate in either direction. actives 5.9% (n = 58,000). P21728. B-score at 10 µM;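 active = luminescence count or its row- and column-corrected plate score outside the 99.7% band of the plate's sample wells, on either side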
Target sequence (P21728 whole entry, looked up): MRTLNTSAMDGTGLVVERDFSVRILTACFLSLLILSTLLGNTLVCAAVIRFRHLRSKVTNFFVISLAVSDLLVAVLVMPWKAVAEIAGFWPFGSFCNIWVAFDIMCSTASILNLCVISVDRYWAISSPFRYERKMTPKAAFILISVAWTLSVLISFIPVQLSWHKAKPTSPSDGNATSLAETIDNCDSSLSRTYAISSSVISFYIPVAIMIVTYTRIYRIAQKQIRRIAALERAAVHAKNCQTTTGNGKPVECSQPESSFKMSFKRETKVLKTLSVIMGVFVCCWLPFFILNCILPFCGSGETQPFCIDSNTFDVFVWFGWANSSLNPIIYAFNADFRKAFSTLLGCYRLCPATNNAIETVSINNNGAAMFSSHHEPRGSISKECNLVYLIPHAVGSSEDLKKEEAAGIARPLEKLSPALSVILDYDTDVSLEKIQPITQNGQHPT
DAT uptake mod – human DAT dopamine uptake with cocaine, either direction; AID 449768; Q01959; LLC-PK1 hDAT cells, [14C]-dopamine uptake with cocaine IC80; actives deviate in either direction; actives 1.3% (n = 110,000); B-score at 10 µM;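 active = Z score or B-score, a plate-position-corrected score, falls beyond the plate's 99.7% confidence bounds, in either direction; inactive = both scores lie inside the 99.7% bounds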;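 note: scored against the spread of the other compound wells on the same plate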
TNAP act DEA – activates human TNAP at intermediate phosphate acceptor concentration; 64,000 tested, under 10 active; purified TNAP, CDP-star luminescence, 100 mM DEA, 30 min; hits give high values; scale: 0 levamisole-inhibited, 1 vehicle-only enzyme; AID 813; activation factor at 20 µM; P05186;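 active = activation factor of at least 2 at 20 µM, relative to controls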
Calb biofilm kill – kills Candida albicans biofilms; C. albicans biofilm + clotrimazole, Alamar Blue; inhibition, % at 6 µM; actives 0.14% (n = 85,000);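 active = inhibition above 20%; inactive = inhibition below 20%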;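 note: preformed 24 hr biofilms exposed to compound for 48 hr; 0% = biofilm without compound and 100% = blank killed by clotrimazole plus chlorhexidine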
HePTP inhibitor – inhibitors of human HePTP phosphatase; P35236; recombinant HePTP phosphatase activity, OD absorbance; inhibition, % at 20 µM; actives 0.64% (n = 110,000); AID 521; in the data active = inhibition above about 50%;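 note: plate controls were vehicle for no effect and reference inhibitor for full effect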
D1 PAM confirm – D1 receptor (human) allosteric modulation, confirmed; shares compounds with D1 mod; actives 88% (n = 2,200); HEK293 D1 CRE-luciferase, dopamine EC30 potentiation; hits give high values; luminescence at 10 µM;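 active = luminescence in either of two replicates above the same-plate mean plus 3 SD of the low-dose dopamine control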
D1 ag no DA – secondary test of D1 modulators: activity without dopamine; shares compounds with D1 mod; HEK293 D1 CRE-luciferase, luminescence, no dopamine; hits give high values; luminescence at 10 µM; actives 0.8% (n = 1,900); AID 646; in the data active = luminescence above about 3900
Isoprot counter – counter-screen for D1 modulators: isoproterenol response in HEK293 cells; shares compounds with D1 mod; HEK293 D1 CRE-luciferase, isoproterenol EC30 counter-screen; hits give high values; luminescence at 10 µM; actives 63% (n = 2,200);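 active = luminescence in either replicate above plate mean of wells with a partly effective reference agonist dose plus 3 SD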;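 note: isoproterenol raises cAMP through native beta-adrenoceptor Gs so signal bypasses D1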
Starred values were filed as active, the others as inactive; . = not tested or not shown. The full list was thinned out, with hits kept by preference.

SMILES	PLAP activator	D1 mod	DAT uptake mod	TNAP act DEA	Calb biofilm kill	HePTP inhibitor	D1 PAM confirm	D1 ag no DA	Isoprot counter
COc1ccc(C2NC(=O)CS2)cc1OC (stereo not drawn)	0.8	5.8*	-0.025	0.9	10	5	13168*	.	3256*
COc1ccc(-c2cc(N)n(S(=O)(=O)c3c(F)c(F)c(F)c(F)c3F)n2)cc1OC	1.1	4.9*	-1.3	0.9	7	7	11216*	1688	5304*
CCc1ccc(N/C(SC)=C(/C#N)C(N)=O)cc1	0.9	0.42	-0.31	0.9	-1	-4	.	.	.
CCOC(=O)Nc1sc(C)nc1-c1ccccc1	0.9	3.7*	-0.31	0.9	4	1	5108	1368	2840
COc1ccc(-c2ccc(/C=C/C(=O)c3cc4ccccc4o3)o2)cc1	.	.	.	.	.	10	.	.	.
CCNc1nc2c(c(=O)n(Cc3ccccc3)c(=O)n2C)n1Cc1ccccc1	1.6	4.4*	3*	0.9	.	10	8220*	1508	3808*
N#Cc1c(-c2ccco2)cc(-c2ccc(F)cc2)nc1N	0.9	9.9*	0.47	0.9	4	2	16300*	2000	4008*
Cc1cc2nc3n(c2cc1C)CC1CC(C(=O)NCc2cccc(C(F)(F)F)c2)N(C)C31 (stereo not drawn)	.	.	0.81	.	.	.	.	.	.
CC(=O)C(C)Oc1ccc2c3c(c(=O)oc2c1)CCCCC3 (stereo not drawn)	0.9	1.5	-0.042	0.9	7	10	.	.	.
CCOC(=O)C(CCOc1c(C)cc(Cl)cc1C)C(=O)OCC	.	.	.	.	.	-1	.	.	.
Cc1cc(C)n2nc(-c3ccc(I)cc3)cc2n1	.	.	.	.	.	3	.	.	.
CCCOc1ccc(N/C=C/C(=O)c2ccc(Br)cc2)cc1	.	.	.	.	.	0	.	.	.
Cc1cc(NC(c2ccc(Cl)cc2)c2ccc3cccnc3c2O)no1 (stereo not drawn)	2*	.	-0.45	.	-2	.	.	.	.
Cc1ccc(Nc2nc3ccccc3nc2-n2nc(C)cc2C)cc1	0.9	.	0.033	.	3	.	.	.	.
Cc1c(C(=O)N2CCCCC2)oc2ccc(S(=O)(=O)N3CC(C)CC(C)C3)cc12 (stereo not drawn)	1.1	-1.1	-0.097	0.8	.	6	.	.	.
O=c1c2ccccc2c2ccccc2c(=O)n1Cc1cccnc1	1	2.8*	-0.43	0.9	1	-5	7060	1648	2352
O=C(/C=C\Nc1ccc2c(c1)OCO2)c1ccc2c(c1)OCO2	.	.	.	.	.	1	.	.	.
O=C(c1cccc(-c2nnc(-c3ccccc3)o2)c1)N1CCCCC1	1.1	7.9*	1.5	1	5	-11	12576*	1552	2964*
Cc1ccc(OCCSc2ncnc3nc[nH]c23)cc1	2.4*	.	-0.25	.	1	3	.	.	.
O=C(c1cccnc1)N1CCN(c2ccc(F)cc2)CC1	.	.	.	.	.	10	.	.	.
Cc1nnc2c3ccccc3c(-c3cccc4ccccc34)nn12	1	.	-0.67	.	.	.	.	.	.
CCc1c(C)nc2cc(-c3cc(OC)cc(OC)c3)nn2c1N1CCCC1	1.4	0.71	1.7	0.9	7	8	.	.	.
O=C(Nc1cc(Cl)ccc1C(=O)O)c1ccc2c(c1)C(=O)N(c1ccccc1-c1ccccc1)C2=O	.	.	.	.	.	-7	.	.	.
Cc1csc(C2=C(O)CN(c3ccc4c(c3)OCCOCCOCCOCCO4)C2=N)n1	1.9	.	1.3	.	.	.	.	.	.
COc1ccc(N/C=C2/CCCCC2=O)cc1	1.6	2.8*	0.82	1	-1	4	4708	1400	2364
CCOC(=O)c1c(NC(N)=O)sc(C)c1C	0.9	6.7*	-0.46	0.9	11	10	11700*	1768	3492*
COc1cccc(-n2c(SCc3c(C)noc3C)nnc2-c2cccc(S(=O)(=O)N(C)C)c2)c1	1.6	9.1*	-0.13	0.9	.	9	12244*	1492	5452*
Cc1cc(O)c(C(C)C)cc1N1C(=O)c2ccc3c4c(ccc(c24)C1=O)CC3	.	.	.	.	.	-9	.	.	.
COc1ccccc1NC(=O)N(Cc1ccc2c(c1)OCO2)Cc1nc2ccccc2c(=O)[nH]1	1.2	4.9*	0.53	0.9	-1	2	5620*	1528	2940
Cc1ccc(SCCNC(=O)CN(c2ccc(C)cc2)S(C)(=O)=O)cc1	.	.	.	.	.	-10	.	.	.
